# Rows were chosen to be rich in hits. Some 3.5% of all compounds tested hit in one or more screens of this group.
# TEAD-YAP inh: TEAD-YAP interaction inhibition | 640,000 tested, 1.4% active | inhibition, % at 9.12 µM | HEK-TIYL cells, TEAD-Gal4/YAP UAS-luciferase luminescence; in the data active = inhibition above about 32%;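 also: 0% = median of test compound wells and 100% = reference inhibitor wells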
# FBW7 act: activators of human E3 ligase FBW7 | AlphaScreen FBW7–phospho-cyclin E peptide binding, activator screen | normalized activity (activation), % at 26.1 µM | 650,000 tested, 0.13% active | AID 1259310; in the data active = normalized activity above about 1.9%;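 also: purified mutant Fbw7 with reduced substrate affinity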
# GPR151 activ: activators of human GPR151. Q8TDV0. PathHunter beta-arrestin GPR151 cells, luminescence. activation, % at 11.2 µM. 650,000 tested, 1% active. AID 1508602; in the data active = activation above about 4.9%;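 also: 0% = median of compound wells and 100% = cells with positive control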
# Target sequence (Q8TDV0 whole entry, looked up): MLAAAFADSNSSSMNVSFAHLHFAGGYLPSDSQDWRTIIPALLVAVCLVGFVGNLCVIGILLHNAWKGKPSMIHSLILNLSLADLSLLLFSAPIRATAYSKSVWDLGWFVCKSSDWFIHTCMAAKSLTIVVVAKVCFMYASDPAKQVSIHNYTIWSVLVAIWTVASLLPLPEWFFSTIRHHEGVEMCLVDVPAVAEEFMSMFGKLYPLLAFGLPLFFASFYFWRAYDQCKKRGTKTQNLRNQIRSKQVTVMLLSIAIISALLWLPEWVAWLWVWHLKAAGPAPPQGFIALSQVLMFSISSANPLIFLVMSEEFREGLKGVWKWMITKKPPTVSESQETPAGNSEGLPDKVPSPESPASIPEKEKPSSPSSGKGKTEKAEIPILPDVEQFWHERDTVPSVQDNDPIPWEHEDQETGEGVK
# MITF primary: human MITF inhibition, primary screen; O75030; AlphaScreen MITF homodimerization, bead proximity signal; inhibition, % at 2.6 µM; 650,000 tested, 0.91% active; in the data active = inhibition above about 50%;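 also: 0% = vehicle wells with protein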
# GPR151 confirm: human GPR151 activation, confirmation screen. shares compounds with GPR151 activ. GPR151 PathHunter beta-arrestin cells, luminescence, 90 min; % of EA-reagent control over plate median. activation, % at 11.2 µM. 6,700 tested, under 10 active. AID 1508609;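 active = mean percent activation across replicates above the confirmation screen cutoff of 4.91%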
# GPR119 counter: counter-screen for GPR151 activators: effect on human GPR119 | activation, % at 11.2 µM | shares compounds with GPR151 activ | AID 1508611 | GPR119 PathHunter beta-arrestin cells, luminescence, 90 min; 0 = compound-well median, 100 = enzyme-acceptor control | 6,700 tested, 0.3% active;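 active = mean percent activation in the counterscreen above 29.09%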;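 also: counterscreen on off-target GPR119 to flag nonselective hits from the GPR151 activator screen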
# * hit, by the source's call; / = no result given.
SMILES,TEAD-YAP inh,FBW7 act,GPR151 activ,MITF primary,GPR151 confirm,GPR119 counter
CCOC(=O)N1CCN(Cc2cccc3ccccc23)CC1,0,1,0,-21,/,/
COc1ccc2o/c(=N\NC(=O)c3ccccc3Nc3ccccc3)c(C(N)=O)cc2c1,13,0,22*,-11,-1,-14
CN=c1nc(-c2ccccc2)n(-c2ccccc2)s1,-7,0,0,2,/,/
COc1cc(Br)cc(/C=N/NC(=O)CNc2ccccc2C)c1O,25,-1,5.9*,14,1,-1
CC1CCN(c2c(NCc3ccc(C(=O)NCCc4ccccc4)cc3)c(=O)c2=O)CC1,-9,0,5.2*,3,1,-8
Cc1cccc(N2N=C(c3ccccc3)CC2=O)c1C,14,0,8.8*,6,-1,10
COc1ccc(Cn2nccc2N)cc1OC,-2,0,14*,2,2,7
CCOC(=O)c1ccc(NC(=O)CSc2ccc(Br)cc2)cc1,3,0,7.9*,-2,0,-4
COc1cc(CNc2ncn[nH]2)cc(Cl)c1OC,-2,0,2,-5,/,/
COc1ccc(OCC#CCNC(C)(C)C)cc1,5,0,8.7*,9,1,-6
CSc1nc(C)c2c(n1)OC(CBr)C2 (stereo unspecified),1,0,5.0*,0,-1,-5
CCc1nnc2c3c4c(sc3nc(CC)n12)CCCC4,4,0,3,-3,/,/
CCSc1nnc(NC(=O)c2cccc(S(=O)(=O)N3CCCCC3)c2)s1,4,0,0,11,/,/
O=C(c1ccc(Br)c(S(=O)(=O)N2CCCCC2)c1)N1CCCCC1,-10,0,11*,-11,2,14
COc1ccc([N+](=O)[O-])cc1NC(=O)/C=C/c1ccc(F)cc1,19,0,8.8*,12,0,-15
O=C(CNC(=O)c1cccs1)OCc1c(Cl)cccc1Cl,1,0,5.4*,-8,0,-3
CCSc1nc2sccn2c(=O)c1C(=O)Nc1cc(-c2ccccc2)nn1C,-1,0,1,6,/,/
CC(=O)Nc1ccc(NC(=O)CSc2ncnc3c2cnn3-c2ccc(C)cc2C)cc1,10,0,5.2*,3,0,8
Cc1nnc(SCC(=O)NCCC(c2ccccc2)c2ccccc2)s1,4,0,5.0*,-5,0,0
CSC1=NSC2=NC(=O)/C(=C\c3ccc(C)o3)C(=N)N12,-26,0,-2,17,/,/
COc1ccc(NC(=O)N2CCCCCC2)cc1OC,-3,0,5.5*,15,-2,-18
COc1ccc(SCCC(=O)Nc2ccc(Br)cc2)cc1,11,0,5.2*,-8,2,9
CC(=O)NC1=NN(C(C)=O)C(C)(c2ccc3ccccc3c2)S1 (stereo unspecified),4,0,0,1,/,/
N#C/C(=C\c1ccc(-c2cccc([N+](=O)[O-])c2)o1)C(N)=O,8,0,1,7,/,/
NC(=O)COC(=O)/C=C/c1ccc(Cl)cc1,3,0,5.6*,3,0,0
SMILES,TEAD-YAP inh,FBW7 act,GPR151 activ,MITF primary,GPR151 confirm,GPR119 counter
COc1cc(CNc2ccc3ncc(-c4cccnc4)n3n2)cc(OC)c1OC,-17,0,7.8*,5,1,4
O=C(COc1ccccc1)Nc1ccc(N2CCCC2=O)cc1,-18,0,1,2,/,/
O=C(CSCC(=O)N1CCCCC1)Nc1nc(-c2ccc(Cl)s2)cs1,-24,0,6.1*,1,0,7
CC(=O)Nc1ccc(/C=C(\C#N)c2nc3ccccc3[nH]2)cc1,-31,0,0,3,/,/
CC(=O)c1cccc(NC(=O)c2ccoc2C)c1,4,0,5.9*,-4,-1,-9
CCOc1ccc2nc(NC(=O)CCCC(=O)O)sc2c1,13,0,-1,-12,/,/
CCCN(CCC)C(=O)c1c(NC(=O)c2cccnc2)sc2c1CCCCC2,-5,0,0,-4,/,/
O=C(N/N=C/c1ccc(O)cc1O)c1ccc(O)cc1,-22,-1,-2,-1,/,/
CCN(CCN(C)C)Cc1ccc(NC(C)=O)cc1,9,0,-1,46,/,/
